# Several values for one entry are separate records, joined by “and”; a condition that tells them apart may be missing. Identical values can stand only once. Activity calls are given as the source filed them. Unless noted, how the calls were made is not given here.
# How the values were obtained:
# [1] = system: Wnt5a (protein binding on small-molecule microarray); test: Wnt5a binders on small-molecule microarray, primary screen, biophysical, 635/667 nm fluorescence (AID 1142); conditions: 635 nm fluorescence, higher = more signal;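 further: fluorescence read at 667 nm with signal to noise per printed feature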
# [2] = cell viability in Huh7 cells, primary screen, cytotoxicity control for HCV replication inhibitor project, CellTiter-Glo luminescence, basal, 48 h (AID 1143); conditions: Huh7 HCV replicon, higher = more signal, called active from +8 up or from −8 down;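 further: Huh7 hepatoma cells carrying a hepatitis C replication reporter with no stimulus; test concentration not given here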
# [3] = P. aeruginosa biofilm formation inhibitors, primary screen, PAO1 strain, BacTiter-Glo luminescence, LB-PBS (AID 1144); conditions: 12 h, higher = more signal
# [4] = CREB reporter modulators without forskolin, primary screen, cell-based, PC12, CRE-LacZ reporter, unstimulated (AID 1145); conditions: no forskolin, luminescence, 4.5 h, higher = more signal, called active from +8 up or from −8 down
# [5] = CREB reporter modulators under forskolin, primary screen, cell-based, PC12, CRE-LacZ reporter, forskolin-stimulated (AID 1146); conditions: luminescence, 4.5 h, higher = more signal, called active from +8 up or from −8 down;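 further: PC12 cells with 6xCRE LacZ reporter stimulated by forskolin 10 µM; beta-galactosidase reporter signal reflecting CREB driven transcription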
# [6] = molecular target: Streptavidin (Streptomyces avidinii) (UniProt P22629); test: streptavidin binders on small-molecule microarray, primary screen, artefact control for SMM compound annotation, biophysical, 635/667 nm fluorescence (AID 1147); conditions: streptavidin binding, higher = more signal;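 further: signal reflects streptavidin binding to arrayed compounds as a control protein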
# Sequence of Streptavidin (Streptomyces avidinii) (P22629 whole entry, looked up): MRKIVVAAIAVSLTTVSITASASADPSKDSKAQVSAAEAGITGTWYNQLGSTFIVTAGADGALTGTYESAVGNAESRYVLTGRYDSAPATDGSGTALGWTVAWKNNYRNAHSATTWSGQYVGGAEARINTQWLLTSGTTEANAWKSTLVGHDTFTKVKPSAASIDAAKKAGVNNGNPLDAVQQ
# [7] = small-molecule binders of probe aInhba, primary screen, biochemical, small-molecule microarray, 635/667 nm fluorescence (AID 1148); conditions: higher = more signal;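 further: score merges 667nm spot fluorescence with signal-to-noise for antibody binding to printed compounds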
# Torsin-1A (Homo sapiens) [8] = molecular target: Torsin-1A (Homo sapiens) (UniProt O14656); test: torsin A binders from cell lysate, primary screen, small-molecule microarray, wild-type, 635/667 nm (AID 1149); conditions: COS7 hTOR1A-WT lysate, 635 nm fluorescence, higher = more signal
# Sequence of Torsin-1A (Homo sapiens) (O14656 whole entry, looked up): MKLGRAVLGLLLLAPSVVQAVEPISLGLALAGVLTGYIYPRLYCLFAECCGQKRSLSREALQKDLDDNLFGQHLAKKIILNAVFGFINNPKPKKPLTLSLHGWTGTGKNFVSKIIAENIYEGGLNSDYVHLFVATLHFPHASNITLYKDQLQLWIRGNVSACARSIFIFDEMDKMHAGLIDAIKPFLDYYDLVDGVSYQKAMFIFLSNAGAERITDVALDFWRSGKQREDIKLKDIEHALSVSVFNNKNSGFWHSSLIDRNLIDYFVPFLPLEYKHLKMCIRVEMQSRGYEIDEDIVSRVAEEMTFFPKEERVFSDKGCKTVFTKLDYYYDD
# Torsin-1A (Homo sapiens) [9] = molecular target: Torsin-1A (Homo sapiens) (UniProt O14656); test: small-molecule binders of mutant TOR1A in lysate, primary screen, cell lysate, small-molecule microarray, COS7 lysate, 635/667 nm fluorescence (AID 1150); conditions: COS7 hTOR1A mutant lysate, 635 nm fluorescence, higher = more signal;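 further: score pools 667 nm emission and signal to noise measuring lysate protein binding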
# [10] = system: Sonic hedgehog protein (Shh); test: small-molecule binders of Shh protein, primary screen, biochemical, small-molecule microarray, 635/667 nm fluorescence (AID 1151); conditions: small-molecule microarray binding, 635 nm fluorescence; higher = more signal;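 further: Shh protein binding to compounds spotted on small-molecule microarray slides; score combines spot fluorescence intensity with signal-to-noise across triplicate slides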
# [11] = E. coli DRC41 culture turbidity changes, primary screen, E. coli filamentation inducer project, strain DRC41, OD650, 48 h (AID 1152);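 further: E. coli MC1000 strain DRC41 lacking acrAB efflux pump and sulA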; conditions: E. coli DRC41 (acrAB sulA), higher = more signal, called active from +8 up or from −8 down
# [12] = small-molecule binders of probe aLefty1, primary screen, biochemical, small-molecule microarray, 635/667 nm fluorescence (AID 1153); conditions: higher = more signal;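 further: score merges spot fluorescence with signal-to-noise ratio from the scanned slide images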
# [13] = PSAC antagonists in infected red cells, primary screen, cell-based, P. falciparum Indochina, OD700, 1 h (AID 1154); conditions: P. falciparum Indochina infected RBC osmotic lysis, higher = more signal, called active from +8 up or from −8 down
# [14] = PSAC antagonists in infected red cells, primary screen, cell-based, P. falciparum Indochina, OD700, 2 h (AID 1155);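 further: lysis reports solute entry through the parasite surface anion channel PSAC; channel blockers reduce lysis of infected cells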; conditions: P. falciparum Indochina infected erythrocytes, osmotic lysis OD700; higher = more signal, called active from +8 up or from −8 down
# [15] = osmotic lysis modulators in infected erythrocytes, primary screen, PSAC antagonist project, cell-based, P. falciparum Indochina, OD700, 3 h (AID 1156); conditions: higher = more signal, called active from +8 up or from −8 down
# [16] = PSAC antagonists in infected red cells, primary screen, cell-based, P. falciparum Indochina, OD700, 18 h (AID 1157); conditions: P. falciparum Indochina infected erythrocytes, osmotic lysis OD700, 18 h; higher = more signal, called active from +8 up or from −8 down
# [17] = modulators of S6 phosphorylation in cells, primary screen, cell-based, A549, cytoblot, luminescence, serum-stimulated (AID 1158); conditions: A549 phospho-S6 cytoblot, 5 h, higher = more signal;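 further: serum-stimulated A549 lung adenocarcinoma cells; signal is phosphorylated S6 detected by cytoblot immunostaining with HRP secondary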
# [18] = molecular target: NADPH oxidase 2 (Homo sapiens) (UniProt P04839); test: NOX2-dependent H2O2 signal modulators, primary screen, NOX inhibitor project, cell-based, HEK293-NOX2, PMA-stimulated, Amplex Red fluorescence (AID 1159); conditions: 45 min, higher = more signal, called active from +8 up or from −8 down; further: test concentration not given here
# Sequence of NADPH oxidase 2 (Homo sapiens) (P04839 whole entry, looked up): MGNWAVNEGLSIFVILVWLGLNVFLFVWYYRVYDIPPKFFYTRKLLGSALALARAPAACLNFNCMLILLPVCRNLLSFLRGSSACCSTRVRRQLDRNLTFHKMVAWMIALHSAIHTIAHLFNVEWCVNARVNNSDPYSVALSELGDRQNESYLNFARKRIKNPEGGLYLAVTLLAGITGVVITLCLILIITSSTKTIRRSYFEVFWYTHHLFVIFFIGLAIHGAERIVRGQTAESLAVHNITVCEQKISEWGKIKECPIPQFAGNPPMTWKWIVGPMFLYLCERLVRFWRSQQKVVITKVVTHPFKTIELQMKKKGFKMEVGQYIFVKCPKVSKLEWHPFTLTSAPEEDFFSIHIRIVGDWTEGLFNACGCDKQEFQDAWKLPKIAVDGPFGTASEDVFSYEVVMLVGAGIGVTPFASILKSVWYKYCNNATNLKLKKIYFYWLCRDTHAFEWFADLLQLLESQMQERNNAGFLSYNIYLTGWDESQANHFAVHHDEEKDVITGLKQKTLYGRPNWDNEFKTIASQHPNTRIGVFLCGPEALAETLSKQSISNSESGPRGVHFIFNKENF
# [19] = molecular target: NADPH oxidase 4 (Homo sapiens) (UniProt Q9NPH5); test: NOX4-dependent H2O2 signal modulators, primary screen, NOX inhibitor project, cell-based, HEK293-NOX4, tetracycline-induced, Amplex Red fluorescence (AID 1160); conditions: 45 min, higher = more signal, called active from +8 up or from −8 down
# Sequence of NADPH oxidase 4 (Homo sapiens) (Q9NPH5 whole entry, looked up): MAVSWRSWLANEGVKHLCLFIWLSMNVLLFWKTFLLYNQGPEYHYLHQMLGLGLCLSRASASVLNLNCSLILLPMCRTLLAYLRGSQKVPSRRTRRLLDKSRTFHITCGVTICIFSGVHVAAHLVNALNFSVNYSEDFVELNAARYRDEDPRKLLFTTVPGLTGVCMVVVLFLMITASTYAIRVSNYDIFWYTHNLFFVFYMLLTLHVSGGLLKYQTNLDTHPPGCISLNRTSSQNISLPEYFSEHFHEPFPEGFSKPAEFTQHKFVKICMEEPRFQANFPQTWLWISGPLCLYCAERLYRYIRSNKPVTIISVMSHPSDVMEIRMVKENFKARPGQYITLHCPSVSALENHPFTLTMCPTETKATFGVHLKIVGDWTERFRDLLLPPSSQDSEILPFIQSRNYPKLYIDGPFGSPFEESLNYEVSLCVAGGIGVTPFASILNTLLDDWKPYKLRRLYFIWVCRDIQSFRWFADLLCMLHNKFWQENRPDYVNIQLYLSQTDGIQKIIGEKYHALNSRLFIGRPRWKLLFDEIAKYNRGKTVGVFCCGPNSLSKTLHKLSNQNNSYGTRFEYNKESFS
# [20] = molecular target: NADPH oxidase 5 (Homo sapiens) (UniProt Q96PH1); test: NOX5-dependent H2O2 signal modulators, primary screen, NOX inhibitor project, cell-based, HEK293-NOX5, Amplex Red fluorescence (AID 1161); conditions: HEK293-NOX5, ionomycin, 45 min, higher = more signal
# Sequence of NADPH oxidase 5 (Homo sapiens) (Q96PH1 whole entry, looked up): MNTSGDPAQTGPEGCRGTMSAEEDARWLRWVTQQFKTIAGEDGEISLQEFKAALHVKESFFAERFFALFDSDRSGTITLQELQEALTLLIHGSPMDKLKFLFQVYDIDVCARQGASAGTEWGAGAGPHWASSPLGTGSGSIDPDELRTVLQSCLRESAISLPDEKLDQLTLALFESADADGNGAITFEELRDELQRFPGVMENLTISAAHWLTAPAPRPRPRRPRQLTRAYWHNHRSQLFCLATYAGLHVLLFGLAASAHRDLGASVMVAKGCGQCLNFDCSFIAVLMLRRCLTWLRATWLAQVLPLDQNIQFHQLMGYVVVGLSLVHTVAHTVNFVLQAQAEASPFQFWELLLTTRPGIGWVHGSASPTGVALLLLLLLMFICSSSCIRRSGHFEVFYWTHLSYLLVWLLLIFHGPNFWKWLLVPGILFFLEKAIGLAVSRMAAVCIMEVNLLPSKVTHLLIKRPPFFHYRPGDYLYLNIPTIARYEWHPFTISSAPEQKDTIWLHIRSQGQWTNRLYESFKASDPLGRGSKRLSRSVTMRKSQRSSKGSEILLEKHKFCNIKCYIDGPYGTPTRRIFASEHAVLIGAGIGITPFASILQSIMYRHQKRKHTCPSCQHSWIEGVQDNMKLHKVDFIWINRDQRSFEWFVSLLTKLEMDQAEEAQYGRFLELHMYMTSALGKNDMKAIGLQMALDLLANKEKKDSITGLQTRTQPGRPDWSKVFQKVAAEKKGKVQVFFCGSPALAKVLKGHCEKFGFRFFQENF
SMILES,composite z-score [1],z-score [2],z-score [3],z-score [4],z-score [5],composite z-score [6],composite z-score [7],composite z-score (Torsin-1A (Homo sapiens) [8]),composite z-score (Torsin-1A (Homo sapiens) [9]),composite z-score [10],z-score [11],composite z-score [12],z-score [13],z-score [14],z-score [15],z-score [16],z-score [17],z-score [18],z-score [19],z-score [20]
CCCNC(=O)OC[C@H]1O[C@H](CCON=C(C)CCN2CCc3nc(-c4ccccc4)c(-c4ccccc4)cc3C2)C=C[C@@H]1Oc1ccc(OC)cc1,0.156,-0.81 (inactive),-0.158 (inactive),2.49 (inactive),-0.113 (inactive),0.114,-0.152,0.479,0.302,0.449,-1.29 (inactive),-0.0054,1.77 (inactive),0.454 (inactive),0.571 (inactive),0.441 (inactive),0.0851,-0.473 (inactive),-2.55 (inactive),-2.17
C=CCN(Cc1ccccc1)C(=O)C1N(CCCCCCO)C(=O)C2C(C(=O)O)C3C=CC21O3 (stereo not given),-1.02 and -1.77,-0.118 (inactive) and 0.533 (inactive),-0.12 (inactive) and -1.45 (inactive),-1.31 (inactive) and -1.44 (inactive),-0.665 (inactive) and -0.279 (inactive),-1.02 and -1.77,-0.159 and -0.21,-3.02 and -4.56,-2.45 and 0.914,-1.62 and -1.85,-0.107 (inactive) and 0.999 (inactive),-0.0508 and -0.101,0.506 (inactive) and 0.459 (inactive),-0.232 (inactive) and -0.314 (inactive),-0.911 (inactive) and -0.362 (inactive),0.135 (inactive) and 0.161 (inactive),-0.276 and 0.27,0.498 (inactive) and 0.0836 (inactive),-0.308 (inactive) and -0.348 (inactive),0.751 and 0.232
CC(C)C(=O)N[C@@H]1CCCN1C(=O)C=Cc1ccccc1,-0.0494,0.135 (inactive),1.06 (inactive),0.56 (inactive),0.685 (inactive),0.504,-0.0216,0.841,0.448,0.605,0.214 (inactive),-0.101,-0.272 (inactive),0.274 (inactive),-0.77 (inactive),-0.241 (inactive),-0.685,-0.457 (inactive),0.53 (inactive),0.434
CO[C@@H]1COC(=O)CC=C[C@H](C)COC(=O)[C@H](C)NC(=O)CC=C[C@H]1C,0.144,0.178 (inactive),0.213 (inactive),1.24 (inactive),-0.218 (inactive),0.477,-0.208,0.919,1.16,1.19,-0.762 (inactive),-0.344,-0.0875 (inactive),0.193 (inactive),0.599 (inactive),-0.138 (inactive),-0.677,2.01 (inactive),0.486 (inactive),-0.47
C[N+](C)(C)CCCCCCNC(=O)[C@H]1C[C@H]2C(=O)N[C@@H](CCCC[N+](C)(C)C)C(=O)N2[C@H]1c1cccc(OCCO)c1,0.138 and 0.215,-0.153 (inactive) and 0.0096 (inactive),-0.454 (inactive) and 0.221 (inactive),-0.532 (inactive) and -1.09 (inactive),0.323 (inactive) and -0.622 (inactive),-0.621 and 0.0935,0.298 and 0.135,0.765 and 1.27,1.11 and 0.354,1.98 and 1.79,1.06 (inactive) and -0.391 (inactive),0.212 and 1.06,3.2 (inactive) and 3.03 (inactive),1.03 (inactive) and 1.07 (inactive),0.0478 (inactive) and -2.4 (inactive),0.448 (inactive) and 0.301 (inactive),-0.0981 and -0.617,-0.142 (inactive) and -0.0849 (inactive),0.566 (inactive) and 0.746 (inactive),0.749 and 0.86
C[C@@H]1CC[C@H]2C(=O)O[C@H](CN=[N+]=[N-])CN2[C@H]1c1ccc(Br)cc1,-0.0328 and -0.216,-2.85 (inactive) and -0.512 (inactive),-0.203 (inactive) and -0.277 (inactive),-0.162 (inactive) and 3.89 (inactive),-0.177 (inactive) and -0.414 (inactive),-0.167 and 0.0058,0.0232 and -0.154,0.225 and 0.372,0.455 and 0.101,0.286 and -0.196,-1.87 (inactive) and -0.609 (inactive),0.0457 and -0.284,-0.1 (inactive) and 2.08 (inactive),0.23 (inactive) and 1.03 (inactive),0.124 (inactive) and 0.564 (inactive),-0.12 (inactive) and 0.491 (inactive),-0.524 and -0.466,0.993 (inactive) and 0.995 (inactive),-0.0537 (inactive) and -0.184 (inactive),-0.124 and 0.779
C=CCN(CCCCC)C(=O)C1N(C(C)(C)CO)C(=O)C2C(C(=O)O)C3C=CC21O3 (stereo not given),-0.912 and -0.258,0.879 (inactive) and 1.06 (inactive),1.13 (inactive) and 1.98 (inactive),-0.0737 (inactive) and -0.484 (inactive),-0.0682 (inactive) and 0.563 (inactive),-1.6 and -1.67,-0.213 and -0.0791,-3.01 and -1.59,-2.24 and -1.18,-0.99 and -0.61,-0.548 (inactive) and -0.511 (inactive),-0.717 and -0.18,-0.632 (inactive) and -0.588 (inactive),-0.042 (inactive) and -0.318 (inactive),-0.694 (inactive) and -1.04 (inactive),-0.281 (inactive) and -0.646 (inactive),0.0495 and 2.08,1.02 (inactive) and 0.298 (inactive),-0.188 (inactive) and -0.0857 (inactive),0.101 and 0.407
COC(=O)C1=C(C)N(Cc2ccccc2)[C@]23O[C@](C(=O)OC)(C(=O)N2[C@@H]1c1ccccc1)[C@@H](c1ccccc1)[C@@H]3C(=O)c1ccccc1,0.216 and 0.0881,-3.24 (inactive) and 0.14 (inactive),-0.137 (inactive),0.751 (inactive) and 0.29 (inactive),-1.08 (inactive) and -0.186 (inactive),0.454 and 0.377,-0.0736 and -0.119,0.388 and 0.241,0.392 and 0.308,0.229 and 0.599,-1.1 (inactive) and 0.116 (inactive),-0.145 and -0.193,1.17 (inactive) and 0.647 (inactive),-0.645 (inactive) and 0.238 (inactive),0.372 (inactive) and 0.467 (inactive),-1.38 (inactive) and 0.0752 (inactive),1.39 and 0.0227,2.38 (inactive) and 0.648 (inactive),0.856 (inactive) and 0.876 (inactive),2.66 and 1.46
CC(CO)N1C(=O)[C@@H]2C3C(=O)OCCC=C[C@H]3OC23C=CCN(Cc2ccccc2)C(=O)[C@@H]13 (stereo not given in full),-0.238 and -0.381,-0.783 (inactive) and 0.124 (inactive),2.42 (inactive) and 0.328 (inactive),0.321 (inactive) and 0.195 (inactive),-0.937 (inactive) and -0.56 (inactive),-0.422 and -0.768,-0.128 and -0.0762,-0.773 and 0.447,1.55 and 1.17,-0.525 and 0.901,0.697 (inactive) and 0.925 (inactive),-0.0162 and 0.132,3.31 (inactive) and 0.464 (inactive),1.11 (inactive) and 0.0933 (inactive),1.21 (inactive) and 1.05 (inactive),0.403 (inactive) and 0.258 (inactive),-0.388 and -0.526,1.26 (inactive) and 1.71 (inactive),1.09 (inactive) and -0.409 (inactive),2.15 and 2.85
COC(=O)[C@@]1(Cc2ccccc2)[C@H]2c3cc(C(=O)N(C)C)n(C[C@H](O)CO)c3C[C@H]2CN1C(=O)c1ccccc1,-0.19 and 0.0986,0.0129 (inactive) and 0.255 (inactive),-0.256 (inactive) and -0.607 (inactive),1.35 (inactive) and 0.204 (inactive),0.756 (inactive) and -0.209 (inactive),-0.0247 and 0.888,-0.0817 and 0.223,-0.593 and 0.132,0.492 and 0.92,-0.39 and -1.19,-0.741 (inactive) and -1.44 (inactive),0.0903 and 0.415,0.67 (inactive) and 0.448 (inactive),0.324 (inactive) and 0.32 (inactive),1.28 (inactive) and 0.776 (inactive),0.789 (inactive) and 0.446 (inactive),-0.0187 and -0.333,-0.0779 (inactive) and 0.104 (inactive),-3.17 (inactive) and -0.539 (inactive),-4.08 and -0.292
C=CCN(CCCCC)C(=O)C1N(CCOCCO)C(=O)C2C(C(=O)O)C3C=CC21O3 (stereo not given),-1.49 and -0.76,0.41 (inactive) and -0.417 (inactive),1.73 (inactive) and 1.24 (inactive),0.866 (inactive) and 0.601 (inactive),0.17 (inactive) and -0.469 (inactive),-1.6 and -1.66,-0.278 and -0.3,-2.98 and -2.79,-0.411 and -1.26,-1.44 and -0.292,-0.657 (inactive) and -0.678 (inactive),-0.0518 and -0.0061,-0.326 (inactive) and 0.243 (inactive),-0.438 (inactive) and -0.392 (inactive),-0.661 (inactive) and -0.448 (inactive),0.0613 (inactive) and -0.159 (inactive),-0.192 and 0.359,0.347 (inactive) and 0.481 (inactive),-1.7 (inactive) and -1.87 (inactive),0.569 and 0.0493

# Reference: PubChem BioAssay
